Out of some 290,000 compounds screened, about 670 (0.23%) were called active.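 The calls were made as follows: active = inhibition above a per-plate limit of that plate's mean compound inhibition plus 3 SD (cut at about 60% in these data); inactive = the rest.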 Shown is part of a subset that was picked to be rich in actives.
experiment: KLF5 expression inhibitors, primary screen, DLD-1 cells, luminescence (AID 1700); details: DLD-1 KLF5 promoter-luciferase reporter, at 5 µM, stronger effect = higher value;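 also: 0% = DMSO wells and 100% = LY294002 at 200 µM; higher means less KLF5 promoter-driven luciferase light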

inhibition, inactive:
CCCCCNC(=O)C1c2ccccc2Oc2ccccc21 -20.8%
Cc1ccc(NC(=S)NCc2ccccc2Cl)c(C)c1 -3.59%
COc1cc(/C=N/NC(=O)c2ccc(N3CCCC3=O)cc2)ccc1O -6.57%
Cc1ccc(C(=O)N2CC(=O)Nc3ccc(F)cc3C2c2ccc(F)cc2)cc1 (centres undefined) -4.39%
O=C(NCC1CCCO1)c1cc2c([nH]c3ccccc32)c(-c2ccc(F)cc2)n1 (centres undefined) 12.1%
O=C(c1cc(-c2ccc(Cl)cc2)on1)N1CCN(c2ccccc2)CC1 -69.1%
Cc1ccc(C(=O)NC23CC4CC(CC(C4)C2)C3)c(Cl)c1 -45.4%
O=C(N/C(=C\c1ccc(O)cc1)C(=O)N1CCCCC1)c1ccccc1 -7.29%
COc1cccc(/C=N/Nc2ccc(Cl)nn2)c1 -91.5%
COc1ccc(N=Cc2c(O)[nH]c3ccccc23)cc1OC -9.79%
Cc1ccc(O)c(NC(=O)c2cc(-c3ccco3)on2)c1 -124%
Cc1cccc(NC(=O)CSCC(=O)Nc2nnc(C3CC3)s2)c1 -22.8%
O=c1[nH]c(NCCO)nnc1Cc1ccc(Cl)cc1 -8.33%
CCOc1cc(-c2conc2N)cc(OCC)c1OCC 5.84%
C/C(=N\Nc1nncc2ccccc12)c1ccc(Cl)c([N+](=O)[O-])c1 -127%
CC(C)CNS(=O)(=O)c1ccc(C(=O)Nc2ccc3c(c2)OCO3)cc1 -18.9%
O=C(N/N=C1\CCSC1)c1cc(Cl)ccc1O -24.9%
COc1ccc(Cc2nnc(SCC(=O)Nc3ccc(C)c(C)c3)o2)cc1OC -24.5%
COc1cc2c(cc1O)[C@H](Cc1ccc(Oc3cc(C[C@@H]4NCCc5cc(OC)c(O)cc54)ccc3O)cc1)NCC2 -7.79%
C=CCn1c(=O)c(C(=O)NCc2ccc3c(c2)OCO3)c(O)c2ccccc21 -23.1%
COc1cc(C(=O)NC2CCN(Cc3ccccc3)CC2)cc(Cl)c1OC(C)C 0.72%
Cc1ccc(S(=O)(=O)N(Cc2ccccc2)c2ccccn2)cc1[N+](=O)[O-] -20.6%
CCN(CC)N=Nc1cccc(NC(C)=O)c1 -51.2%
NC(=O)CN1CCCC1c1ccc2c(c1)OCCO2 (centres undefined) -21.8%
O=S(=O)(c1cc(Cl)ccc1Cl)N1CCN(Cc2ccco2)CC1 -4.75%
CC(=O)N1CC(=O)N(CC(=O)Nc2ccc(Br)cc2)C1=S -0.85%
O=C(CSc1ccc(-c2ccccn2)nn1)Nc1ccccc1 -2%
CCOC(=O)C(C)Sc1nc2ccccc2c(=O)n1CC1CCCCC1 (centres undefined) -3.75%
O=C(Nc1ccccc1C(=O)NCC1CCCO1)c1ccccc1F (centres undefined) -10.3%
Cc1ccccc1N1CCN(S(=O)(=O)c2ccc3ccccc3c2)CC1 -6.9%
COc1cc2c(cc1OC)CN(C(=O)c1cc(=O)c3ccccc3o1)CC2 37.6%
COc1cccc(-c2cc(C(=O)N3CCN(c4ccccc4OC)CC3)no2)c1 -15.2%
C=CCn1c(SCc2ccc(C(=O)NCCO)cc2)nc2ccccc2c1=O -13.8%
CC1CCN(C(=O)Cn2nnnc2CN2CCOCC2)CC1 -8.54%
COc1ccc(NC(=O)CCCN2C(=O)C(c3ccccc3)Oc3cccnc32)cc1 (centres undefined) -1.26%
Cc1nn(C(C)C(=O)N2CCOCC2)c(=O)c2nn(-c3ccccc3)c(C)c12 (centres undefined) -19%
O=C(NCCc1ccccc1)C(=O)NCC1OCCN1S(=O)(=O)c1cccs1 (centres undefined) -36.9%
COc1ccc(C(C)NC(=S)NC2CCCCC2)cc1OC (centres undefined) -29.8%
COc1ccc(N2CCN(S(=O)(=O)CCNC(=O)C34CC5CC(CC(C5)C3)C4)CC2)cc1 -7.42%
O=C1CSc2ccc(S(=O)(=O)NCc3ccccc3)cc2N1 11.2%
NC(=O)c1ccc(Nc2ccc3nonc3c2[N+](=O)[O-])cc1 -33%
Cc1c(NC(=O)CSCc2ccccc2)cccc1C(=O)O -44.3%
Cc1ccc(NC(=S)NCCc2ccc(Cl)cc2)c(C)c1 -19%
COc1ccc(S(=O)(=O)N(CC(=O)N/N=C/c2ccc(C(=O)O)cc2)Cc2ccccc2)cc1OC 5.79%
CCN1C(=O)/C(=C2/Sc3ccc(OC)cc3N2C)SC1=Nc1ccc(C)cc1 -15.8%
COc1ccccc1/C=N/N1CCN(Cc2ccccc2Cl)CC1 -27%
CCCOc1ccccc1C1CC(=O)Nc2cc3c(cc21)OCO3 (centres undefined) 46.2%
Cc1ccc(CNC(=O)CCNS(=O)(=O)c2ccc(Br)s2)cc1 -6.34%
CC(C)Oc1ccc(/C=N/NC(=O)c2nnn(-c3nonc3N)c2CN(C)C2CCCCC2)cc1 -15.7%
Cc1csc(NC(=O)CSc2nnc(-c3cccnc3)o2)n1 -90.3%
Cc1cc(N)n2nc(-c3ccc(C(C)(C)C)cc3)cc2n1 -77.7%
Cc1nn2c(c1-c1ccccc1)N=C(c1ccco1)CC2c1ccccc1 (centres undefined) -26.4%
CCOC(=O)c1sc(/N=C/Nc2nc(C)c(C(=O)OCC)s2)nc1C 6.72%
Cc1c(CC(=O)NCC(=O)NCC(=O)O)c(=O)oc2cc3oc4c(c3cc12)CCCC4 -28.3%
Cc1ccc(/C=N/NC(=O)c2cc3ccccc3cc2O)o1 -47.3%
Cc1ccc(-c2csc(NC3OC(=O)c4ccccc43)n2)cc1 (centres undefined) 9.97%
CCn1c(SCC(=O)Nc2nccs2)nnc1-c1ccco1 -15.7%
COc1ccc(S(=O)(=O)n2nc(C)c(S(=O)(=O)N3CCOCC3)c2C)cc1 -33.4%
COc1ccc(C(=O)Nc2ccc(NC(=O)C(C)C)nc2)cc1 -35%
Cn1cc(C(=O)c2ccc(Cl)cc2Cl)cc1C(=O)NN -35.5%
O=C(CSc1nc(C2CC2)nc2ccccc12)Nc1cccc(O)c1 -13.5%
Clc1ccc(N/N=C/c2cccs2)nn1 -13.3%
O=c1[nH]cccc1-c1nc2ccccc2n1Cc1ccc(Cl)cc1 -29.9%
Cc1cc(=O)n2nc(N3CCC(C(=O)Nc4c(F)c(F)c(F)c(F)c4F)CC3)sc2n1 13.4%
CCOC(=O)c1ccc(NC(=O)Cc2cccs2)cc1 -60.6%
Cc1ccc(CN(CC(=O)NCC2CCCO2)S(=O)(=O)c2ccc(C)cc2)cc1 (centres undefined) -11%
COc1ccccc1N1CCC(N2CCN(CC(C)(C)C)C(CCO)C2)CC1 (centres undefined) -23.1%
Cc1ccc2[nH]c(=O)c(CN(CC3COCCO3)C(=O)Nc3ccccc3C)cc2c1 (centres undefined) 18.1%
Cc1cccc(C(=O)NCCCN(C)CCCNC(=O)c2cccc(C)c2)c1 -59.8%
CSc1ccc(/C=N\NC(=O)COc2ccc(Cl)cc2Br)cc1 -9.23%
COc1cc(/C=N/Nc2nn3cnnc3c3ccccc23)cc(OC)c1OC -22.6%
CCCCC[C@H]1CN(C2CCCCC2)C(=O)[C@@H]1CC(=O)NCc1ccc(OC)cc1 -12.3%
COC(=O)c1cccc(C(=O)N2CCCC(Nc3ccc4c(c3)OCCO4)C2)c1 (centres undefined) -10.2%
CN(NC(=O)c1ccccc1)c1nc2ccccc2nc1C(F)(F)F -18.5%
Cc1ccn2c(=O)c(C(=O)NCCC3=CCCCC3)c(O)nc2c1 2.41%
COc1ccc(C(C)NC(=O)C23CC4CC(CC(C4)C2)C3)cc1 (centres undefined) 13.8%
CCC(=O)Nc1ccc2nn(-c3ccc(F)cc3)nc2c1 -97%
CC1CCC(NS(=O)(=O)c2ccc3c(c2)CC(=O)N3)CC1 (centres undefined) 10.7%
Cc1ccc(CNC(=O)CCS(=O)(=O)c2ccc3c(c2)CC(C)N3C(=O)C2CC2)o1 (centres undefined) -9.9%
COc1ccc(NCCc2ccccn2)cc1 -36.1%
Cc1cccc(C)c1OCCN1CCOCC1 -15.7%
CCn1c(=S)sc2c(=O)n(CC(=O)Nc3cccc(Br)c3)c(C)nc21 -3.48%
Cc1ccc(CSc2nsc(C)c2C#N)cc1 -19.4%
CC(C)C(C)NC(=O)COc1nc2ccccc2nc1N(C)C1CCCCC1 (centres undefined) -6.02%
CCCCC(C(=O)NC(C)(C)C)N(Cc1ccccc1)C(=O)c1snc(C(N)=O)c1N (centres undefined) -18.5%
Cc1ccc(-c2cn3cc([N+](=O)[O-])ccc3n2)cc1 -2.85%
COc1ccc(C(=O)NN(C)c2nc(-c3ccccc3)cc(C)c2S(C)(=O)=O)cc1 -7.27%
O=C1CCC(C(=O)N2CCN(c3ccccc3Cl)CC2)CN1CC1CCCCC1 (centres undefined) -15.8%
CCOc1ccccc1NC(=O)Cc1cccs1 4.44%
COc1ccc2[nH]cc(/C=C(/C#N)S(=O)(=O)c3ccccc3)c2c1 -24.4%
Cc1cc(Cl)c2oc(C(=O)N(C)C(C)c3ccccn3)c(C)c2c1 (centres undefined) -79%
Nc1nc(SCC(=O)Nc2cc(C(F)(F)F)ccc2Cl)[nH]c(=O)c1NC(=O)c1ccco1 -9.6%
COc1cccc(N(CC(=O)NC2CCCCCC2)S(=O)(=O)c2ccccc2)c1 -3.24%
Cc1nnc(N/N=C/c2ccccn2)[nH]c1=O 2.56%
COc1ccc2[nH]cc(CCN3C(=O)c4ccc(C(=O)O)cc4C3=O)c2c1 -177%

inhibition, active:
Oc1cccc(/C=N/Nc2ccc(Cl)nn2)c1O 84.3%
CN(CCO)c1ccc(/C=N/Nc2nncc3ccccc23)cc1 68.3%
Cc1ccc(/C=N/NC(=O)COc2ccccc2-c2ccccc2)cc1 77.9%
COc1ccccc1C1C2=C(COC2=O)Nc2cc3c(cc21)OCO3 (centres undefined) 75.8%
O=C(NC(Nc1nc2ccc([N+](=O)[O-])cc2s1)(C(F)(F)F)C(F)(F)F)c1ccccc1 67.7%
COc1ccc(/C=C(\C#N)c2c[nH]c3ccccc23)cc1 62.4%
CC(=O)c1ccc(Oc2cc(C)nc(-n3nc(C)cc3C)n2)cc1 61.9%
CCOC(=O)c1sc(NC(=O)c2sc(C)nc2C)nc1C 79%
Cc1ccc(NC(=S)Nc2ncccc2C)c(C)c1 79.6%
CN(c1ccc2nc3ccccc3c(=O)n2n1)C1CCCCC1 90.6%
COc1ccc(C(=O)Nc2ccccc2C(=O)N/N=C/c2ccc(O)c(OC)c2)cc1 99.4%
C[C@@H]1C[C@@H]2O[C@H]2/C=C\C=C\C(=O)Cc2c(Cl)c(O)cc(O)c2C(=O)O1 64.1%
COc1ccc(CS(=O)/C(Cl)=C(/Cl)C(=O)Nc2ccc(OC)nc2)cc1 (centres undefined) 100%
CCOc1cc(C(=O)N2CCc3cc(OC)c(OC)cc3C2)ccc1OC(F)F 73.9%
